High-throughput results as filed in PubChem BioAssay.
The list is not random: actives were taken first. Their share in the collection is about 1.3%.
NR2F2 inh: NR2F2 (human) inhibition, primary screen; P24468; HEK293T NGFI-A luciferase reporter, luminescence; inhibition, % at 8.6 µM; actives 0.7% (n = 370,000); AID 686940;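 active = inhibition above a per-plate cutoff, mean inhibition of test wells between control levels plus 3 SD, cut at about 38% in these data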;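 note: cells cotransfected with COUP-TFII expression vector driving the NGFI-A reporter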
SRC2 inh: human SRC2 (NCOA2) inhibition; AID 651957; actives 0.17% (n = 370,000); HEK293 GAL4-SRC2 luciferase reporter, luminescence; inhibition, % at 9 µM; Q15596;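 active = inhibition above the mean inhibition of all tested compounds plus 3 SD, set per campaign, cut at about 52% in these data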
SRC1 inh: human NCOA1 inhibition. HEK293 GAL4-SRC1 luciferase reporter, luminescence. inhibition, % at 3.6 µM. actives 0.12% (n = 360,000);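 active = inhibition above the campaign mean plus 3 SD, with each screening campaign given its own cutoff, cut at about 60% in these data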
NCOA3 inh: inhibits human SRC3 coactivator | HEK293 GAL4-SRC3 luciferase reporter, luminescence | inhibition, % at 3.6 µM | actives 0.17% (n = 360,000) | AID 588352;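 active = inhibition above a per-campaign cutoff, the mean of all compounds plus 3 SD, cut at about 60% in these data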;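 note: higher means less SRC3-driven luciferase light from the GAL4 reporter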
Gli-Sufu block: blocks Gli-Sufu signaling in a luciferase reporter; Sufu-KO-LIGHT fibroblasts, Gli luciferase reporter luminescence; inhibition, % at 5 µM; actives 0.74% (n = 340,000); AID 588413;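 active = inhibition above about 55%, limit read from the data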
LRH-1 inv ag: NR5A2 inverse agonism in reporter assay. O00482. HEK293T StAR-luciferase reporter, LRH-1 transfected, 24 h. inhibition, % at 3.6 µM. actives 0.13% (n = 360,000). AID 602396;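 active = inhibition above the mean inhibition of all tested compounds plus 3 SD, cut at about 73% in these data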
Gli-Sufu confirm: confirmation of Gli-SUFU pathway antagonists. shares compounds with Gli-Sufu block. Sufu-KO-LIGHT cells, Gli luciferase reporter, luminescence. inhibition, % at 5 µM. actives 40% (n = 2,500);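 active = mean inhibition at 5 µM reaching about 45%, limit read from the data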
Gli cytotox: cytotoxic in Gli-SUFU antagonist counter-screen | Sufu-KO-LIGHT cells cytotoxicity, ATP luminescence | actives 32% (n = 2,500) | shares compounds with Gli-Sufu block | cytotoxicity, % at 5 µM;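 active = mean cytotoxicity at 5 µM above about 25%, limit read from the data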;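 note: cells exposed to compound overnight for roughly 16 to 18 hours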
Wnt3a counter: inhibits Wnt3a reporter, counter-screen for Gli-SUFU antagonists | shares compounds with Gli-Sufu block | Wnt-LIGHT cells, Wnt3a-driven luciferase reporter, luminescence | inhibition, % at 6.25 µM | actives 20% (n = 2,500) | AID 651995;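 active = mean inhibition above about 25%, limit read from the data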
Each line names hits and unclear results; the compound was inactive in the other large screens (follow-up assays come after a bar, where shown).

COc1ccc(CCCC(=O)O)c(C)c1	Gli-Sufu block 95 | Gli-Sufu confirm inactive | Gli cytotox inactive | Wnt3a counter inactive
COC(CNC(=O)[C@H](Cc1ccccc1)NC1(C(=O)NC2CCCCC2)CCCC1)OC	none (no result: SRC2 inh, SRC1 inh, NCOA3 inh, Gli-Sufu block, LRH-1 inv ag)
COc1cccc(OC)c1C(=O)Nc1sc2c(c1C(N)=O)CCN(Cc1ccccc1)C2	none
O=C(CC(c1ccccc1)c1cc(Br)ccc1O)NCCN1CCOCC1 (stereo not drawn)	none
CC(=NNc1cc(C)c2cc(C)ccc2n1)c1ccccn1	none (no result: SRC1 inh, NCOA3 inh, Gli-Sufu block, LRH-1 inv ag)
COc1ccc(CNCC(C)NCc2ccc(OC)c(OC)c2)cc1OC (stereo not drawn)	Gli-Sufu block 61 | Gli-Sufu confirm inactive | Gli cytotox inactive | Wnt3a counter inactive
CCCC[C@H](C(=O)N(C)c1cccc(OC)c1)[C@@H](O)c1ccc(C(C)=O)cc1	none (no result: SRC1 inh, NCOA3 inh, Gli-Sufu block, LRH-1 inv ag)
CCOc1cc(/C=N/Nc2ncnc(Cl)c2N)ccc1O	none
c1ccc(-c2c[n+]3c(n2-c2ccccc2)SCC3)cc1	Gli-Sufu block 59.4 | Gli-Sufu confirm 57.8 | Gli cytotox inactive | Wnt3a counter inactive
COc1ccc(CN2CCCCC2C(=O)Nc2ccc(OC)c(OCC(C)C)c2)cc1OC (stereo not drawn)	Gli-Sufu block 63 | Gli-Sufu confirm inactive | Gli cytotox 29 | Wnt3a counter inactive
Cc1ccc(S(=O)(=O)c2nc(-c3ccco3)oc2NCC2CCCO2)cc1 (stereo not drawn)	none
Cc1ccc(S(=O)(=O)N2CCCc3nc(C)c(C)cc32)cc1	none (no result: SRC1 inh, NCOA3 inh, Gli-Sufu block, LRH-1 inv ag)
CC[N+]1=C(C)C(C)(C)c2cc(C)ccc21	Gli-Sufu block 56.8 | Gli-Sufu confirm 45.5 | Gli cytotox inactive | Wnt3a counter inactive
Cc1ccc(OCCNC(=O)[C@@H](Cc2ccccc2)NC(=O)[C@H]2O[C@@H](n3ccc(=O)[nH]c3=O)[C@H](O)[C@@H]2O)cc1C	none (no result: SRC1 inh, NCOA3 inh, Gli-Sufu block, LRH-1 inv ag)
CC(=O)N1CCN(c2ccc(N3CCN(Cc4ccccc4)[C@H](C)C3)c(C)c2)[C@@H](C)C1	none (no result: SRC1 inh, NCOA3 inh, Gli-Sufu block, LRH-1 inv ag)
CC(c1ccccc1)n1cc(C(=O)NCCCN2CCCC2)nn1 (stereo not drawn)	none (no result: SRC1 inh, NCOA3 inh, Gli-Sufu block, LRH-1 inv ag)
COC(=O)C1=C(CN2CCCc3ccccc32)NC(=O)NC1c1ccc(F)cc1 (stereo not drawn)	NR2F2 inh 95.9, SRC2 inh 84.6, SRC1 inh 87.0, NCOA3 inh 84.3, Gli-Sufu block 82.2, LRH-1 inv ag 90.8 | Gli-Sufu confirm inactive | Gli cytotox inactive | Wnt3a counter 72.0
COc1ccc(C(=O)N2CCC(N3CCN(c4ccccc4)CC3)CC2)cc1OC	none
Cc1ccccc1COC(=O)CNC(=O)c1sc2ccccc2c1Cl	Gli-Sufu block 65 | Gli-Sufu confirm inactive | Gli cytotox inactive | Wnt3a counter inactive
COc1ccccc1NC(=O)Cn1cc(C(=O)c2ccco2)c2ccccc21	Gli-Sufu block 56 | Gli-Sufu confirm 69 | Gli cytotox 38 | Wnt3a counter 31
O=C(N[C@H]1CCCc2c1cnn2-c1ccc(F)cc1F)c1ccccn1	none (no result: SRC2 inh, SRC1 inh, NCOA3 inh, Gli-Sufu block, LRH-1 inv ag)
O=C(/C=C/c1ccncc1)c1ccc2c(c1)OCCO2	none
Cc1ccccc1S(=O)(=O)Cc1ccc(C(=O)NCc2ccco2)o1	none
FC(F)Oc1ccc(-n2cc(-c3ccccc3)[n+]3c2CCCCC3)cc1	Gli-Sufu block 66 | Gli-Sufu confirm 58 | Gli cytotox inactive | Wnt3a counter inactive
COc1ccc(CNCC(O)COc2cccc3c2OC(C)(C)C3)cc1 (stereo not drawn)	Gli-Sufu block 60 | Gli-Sufu confirm 61 | Gli cytotox 28 | Wnt3a counter inactive
CCCC(=O)Nc1c2c(nn1-c1ccc(OC)cc1)CS(=O)C2 (stereo not drawn)	none | Gli-Sufu confirm inactive | Gli cytotox inactive | Wnt3a counter inactive
COc1cc2ncnc(NCCc3ccccc3)c2cc1OC	Gli-Sufu block 60 | Gli-Sufu confirm inactive | Gli cytotox inactive | Wnt3a counter inactive
CN1CCN(/N=C/c2nc(-c3ccccc3)n3ccccc23)CC1	none | Gli-Sufu confirm inactive | Gli cytotox inactive | Wnt3a counter inactive
CCOC(=O)c1cc([N+](=O)[O-])sc1NC(=O)c1ccc(S(=O)(=O)N2CC3(C)CC2CC(C)(C)C3)cc1 (stereo not drawn)	Gli-Sufu block 71 | Gli-Sufu confirm 82 | Gli cytotox 27 | Wnt3a counter 50
Cc1ccc(S(=O)(=O)N2CCCCC2C(=O)NCc2ccco2)cc1 (stereo not drawn)	none | Gli-Sufu confirm inactive | Gli cytotox inactive | Wnt3a counter inactive
COc1ccc(Nc2c3ccccc3nc3ccccc23)cc1	none | Gli-Sufu confirm 56 | Gli cytotox 31 | Wnt3a counter inactive
O=C(C1CCCN1S(=O)(=O)c1ccc(Br)s1)N1CCc2ccccc2C1 (stereo not drawn)	none (no result: SRC1 inh, NCOA3 inh, Gli-Sufu block, LRH-1 inv ag)
CC(=O)Nc1sc2c(c1-c1nc3ccccc3s1)CCCNC2	none (no result: SRC2 inh, SRC1 inh, NCOA3 inh, Gli-Sufu block, LRH-1 inv ag)
O=C(CNC(=O)c1sc2ccccc2c1Cl)OCc1ccccc1	none
COc1ccc(OC)c2sc(N3CCc4ccccc4C3)nc12	none
CC(=O)OC[C@]1(OC(C)=O)C[C@@]23CC[C@H]4[C@@](C)(CCC[C@@]4(C)C(=O)O)[C@@H]2CC[C@@H]1C3	none
COc1ccc(CCNc2cc(N3CCN(C(=O)c4ccccc4F)CC3)ccc2[N+](=O)[O-])cc1OC	none
Nc1cc2nc[nH]c2cc1N	Gli-Sufu block 63 | Gli-Sufu confirm inactive | Gli cytotox inactive | Wnt3a counter inactive
NC(=O)CC(NC(=O)c1ccccc1)c1ccc(N2CCCCCC2)c([N+](=O)[O-])c1 (stereo not drawn)	Gli-Sufu block 56 | Gli-Sufu confirm inactive | Gli cytotox inactive | Wnt3a counter inactive
S=C(Nc1ccccc1)N1CCC(Cc2ccccc2)CC1	none | Gli-Sufu confirm 66 | Gli cytotox 27 | Wnt3a counter inactive
Cc1onc(-c2c(F)cccc2Cl)c1C(=O)OCC(=O)Nc1cccc(S(=O)(=O)N(C)C)c1	none | Gli-Sufu confirm inactive | Gli cytotox inactive | Wnt3a counter inactive
S=C(NNc1ccnc2cc(Cl)ccc12)Nc1ccc(Cl)cc1Cl	none
Cc1ccc(C2=C(CC(=O)O)C(=O)CC2)cc1	Gli-Sufu block 55 | Gli-Sufu confirm inactive | Gli cytotox inactive | Wnt3a counter inactive
CCOC(=O)C1CCN(C2=C(NS(=O)(=O)c3ccc(Br)cc3)C(=O)c3ccccc3C2=O)CC1	none | Gli-Sufu confirm inactive | Gli cytotox inactive | Wnt3a counter inactive
